Measurements published in PubChem BioAssay (NCATS).
Values joined by “and” are separate entries in the source; they are usually repeats but may differ in a detail not shown here. Equal values may be shown once. Inconclusive results are not listed. Where a call stands in place of a potency, no number is given. Active and inactive are the calls of the source. Unless noted, calls follow the shape of the dose curve; as a rule, active = well fitted curve in the direction sought with a large enough effect; inconclusive = small, poorly fitted or top-dose-only effect, or another doubt; inactive = no such curve, though single readings can be large; an effect the other way counts as inactive or inconclusive.

Assays:
[1] = Cell Viability - LYMP1-002 - Assay at 24 hr (AID 993)
Summary of the method: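 qHTS cytotoxicity at 24 h: CellTiter-Glo ATP luminescence in lymphoblastoid line LYMP1-002 incubated with compound at 37 °C. Concentration-response modeled with the Hill equation for AC50; tetraoctylammonium bromide served as positive control.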

[2] = Cell Viability - LYMP1-002 - Assay at 40 hr (AID 994); also: nearly all actives have a fitted effect of over 60% in size
Summary of the method: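 Cytotoxicity was read as loss of cellular ATP (CellTiter-Glo luminescence) after 40 hr compound exposure at 37 C of 2500 LYMP1-002 lymphoblastoid cells per well. Concentration-response data were fitted with the standard Hill equation to give AC50.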

[3] = target: Alpha-galactosidase (Coffea arabica) (UniProt Q42656); assay: Counterscreen for Glucocerebrosidase Inhibitors: qHTS Assay for Coffee Bean alpha-Galactosidase at pH 5.9 (AID 998)
Summary of the method: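 Fluorogenic 4-MU substrate hydrolysis, 80 uM substrate and 2 nM coffee bean alpha-galactosidase, pH 5.9 citrate buffer, 20 min at room temperature, then NaOH/glycine stop. Titration 0.7 nM–77 uM, normalized to no-enzyme and enzyme controls, AC50 via Hill equation.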

[4] = qHTS for differential inhibitors of proliferation of Plasmodium falciparum line 7G8 (AID 1815);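 also: parasite growth measured after three days of incubation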; also: potency is read from the fitted curve at half-maximal effect
[5] = qHTS Assay for Lipid Storage Modulators (AID 1519; calls by dose curve); conditions: Drosophila S3 cells, BODIPY lipid droplet/cell ratio, laser cytometry, cells loaded with oleic acid
Summary of the method: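 Cells seeded at 5,000 per well were treated with compounds over a concentration series and loaded with oleic acid (400 uM, as added). Lipid droplet fluorescence (488 nm excitation, 500-530 nm channel) was read by laser-scanning cytometry and normalized to 20 uM Triacsin C.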

[6] = target: alpha-glucosidase (Oryza sativa, rice) (UniProt Q653V4); assay: Counterscreen for Glucocerebrosidase Inhibitors: qHTS Assay for Rice alpha-Glucosidase at pH 5.0 (AID 997)
Summary of the method: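 Endpoint fluorogenic assay at pH 5.0: compounds (0.7 nM to 77 uM) titrated against 4 nM rice enzyme and 400 uM 4-MU-alpha-glucoside for 20 min at room temperature; NaOH/glycine stop, read ex 365/em 440 nm, Hill-fitted AC50.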

[7] = Validation of Assay for Modulators of Lamin A Splicing (AID 1459; active = well fitted curve in the direction sought with a large enough effect in the signal ratio; the % refers to the signal ratio;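 also: cells exposed to compound for two days before reading; ratio rise marks activators and ratio drop marks inhibitors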)
Excerpt: Hutchinson-Gilford Progeria Syndrome (HGPS) is a pediatric premature aging disease caused by a spontaneous mutation in the lamin A/C (LMNA) gene. The mutation activates a cryptic splice site in the LMNA pre-mRNA which results in production of a pre-lamin A protein that cannot be processed properly. The mutant protein accumulates in the nucleus and negatively affects numerous cellular functions. Correction of the splicing defect in HGPS patient cells using a targeted oligonucleotide (exo11) leads to reversal of the cellular disease phenotypes. To identify small molecule modulators of aberrant LMNA splicing, a homogenous assay was constructed in HeLa cells that used a GFP containing minigene to report on correction of aberrant splicing in lamin A and a RFP (DsRed2) to report on cell viability, uniformity and nonspecific effects on the assay signal. This assay was adapted to laser-scanning microplate cytometry (Acumen, TTP Labtech) where miniaturization of the assay to a 1,536-well plate format was possible.
Bowen, W. P.; Wylie, P. G. Application of Laser-Scanning Fluorescence Microplate Cytometry in High Content Screening. Assay Drug Dev Technol 2006;4:209-221.
Scaffidi P, Misteli T. Reversal of the cellular phenotype in the premature aging disease Hutchinson-Gilford progeria syndrome. Nat. Med. 2005;11:440-445.
NCGC Assay Protocol Summary:
Reagents/Controls: Stable clones expressing DsRed2 and lamin A-EGFP were generated by Cell and Molecular Technologies in S3 HeLa cells.
HeLa cells were prepared for the assay when they were 70-90% confluent. The cells were counted and resuspended in Opti-MEM I (no phenol red; Gibco), 2% FBS, 1% penicillin/ streptomycin (Gibco) at concentration of 120 cells/uL concentration. The suspension was passed through a Falcon basket filter with pore size 40um (Beckton Dickson).
Control titrations: column […] 1536-well plate contained a sixteen point titration (1:2 dilutions) in duplicate of ancitabine (Sigma: A8598) beginning at 40 uM final concentration. Column 2 contained a sixteen point titration (1:2 dilutions) of cycloheximide beginning at 1.4 mM final concentration. Column 3 contained ancitabine at 40 uM and column 4 contained was the vehicle control (0.5% DMSO final concentration).
5 uL of HeLa cells were plated in Aurora LoBase black clear bottom (cyclic-olefin polymer) 1536-well plates at a final density of 600 cells/well. Controls and library compounds were added with a 1536-well pin array using the Kalypsys pin-tool. The plates were then incubated for 48 hrs in a cell-culture incubator (37 °C; 5% CO2, 98% humidity). Following incubation the plates were read on the Acumen Explorer using the 488 nm laser. Data was collected on objects between 10 and 100 um in size. Cell objects were defined by a 15 um width x 10 um depth filter. The ratio of the total object intensity in PMT1 (500-530 nm emission; GFP) over PMT3 (575-640 nm emission; RFP) was calculated for analysis.
Keywords: NIH Roadmap, MLSCN, MLI, MLSMR, qHTS, NCGC, lamin A, Progeria, RNA splicing.

[8] = target: DNA repair nuclease/redox regulator APEX1 (Homo sapiens) (UniProt P27695); assay: qHTS Validation Assay for Inhibitors of the Human Apurinic/apyrimidinic Endonuclease 1 (APE1) (AID 1705; also: potency is read from the fitted curve at half-maximal effect;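 as to activity change, negative = inhibition: TAMRA fluorescence gain over two minutes as APE1 cuts a quenched THF abasic duplex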)
Summary of the method: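 Read-out: TAMRA fluorescence (525 nm ex, 598 nm em) from cleavage of a quenched THF abasic-site duplex, 50 nM final; activity taken as intensity change between third and first of three reads 60 s apart.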

[9] = target: Endonuclease 4 (Escherichia coli (strain K12)) (UniProt P0A6C1); assay: Counterscreen for APE1 Inhibitors: qHTS Validation Assay for Inhibitors of Endonuclease IV (AID 1708)
Summary of the method: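 Incision of a double-stranded 50 nM TAMRA/BHQ-2 abasic substrate was followed kinetically (525/598 nm, reads every 60 s) after 15 min enzyme–compound preincubation with 2 nM EndoIV in pH 7.5 Tris buffer with MgCl2, DTT and Tween-20; concentration-response format.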

[10] = Counterscreen for APE1 Inhibitors: Fluorescent Dye Displacement Validation Assay (AID 1707)
Summary of the method: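 Counterscreen flags promiscuous DNA binders: compounds displacing ThO from duplex DNA (abasic THF site, 50 nM) reduce 540 nm emission (480 nm excitation). ThO 250 nM final; Tris-HCl pH 7.5 with NaCl, MgCl2 and Tween-20.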

[11] = measured here: cell count channel max response
[12] = measured here: lipid channel max response

Alpha-galactosidase (Coffea arabica), sequence (Q42656 whole entry, looked up): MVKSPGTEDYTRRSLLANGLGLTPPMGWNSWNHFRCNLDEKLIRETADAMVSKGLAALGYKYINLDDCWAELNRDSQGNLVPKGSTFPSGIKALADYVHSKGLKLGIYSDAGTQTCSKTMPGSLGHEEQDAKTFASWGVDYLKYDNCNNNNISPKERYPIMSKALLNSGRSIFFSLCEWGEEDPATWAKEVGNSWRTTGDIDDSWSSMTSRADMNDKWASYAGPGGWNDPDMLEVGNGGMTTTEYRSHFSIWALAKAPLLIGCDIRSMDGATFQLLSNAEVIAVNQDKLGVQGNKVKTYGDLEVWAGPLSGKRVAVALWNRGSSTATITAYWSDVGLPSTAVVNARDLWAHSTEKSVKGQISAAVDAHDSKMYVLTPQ
DNA repair nuclease/redox regulator APEX1 (Homo sapiens), sequence (P27695 whole entry, looked up): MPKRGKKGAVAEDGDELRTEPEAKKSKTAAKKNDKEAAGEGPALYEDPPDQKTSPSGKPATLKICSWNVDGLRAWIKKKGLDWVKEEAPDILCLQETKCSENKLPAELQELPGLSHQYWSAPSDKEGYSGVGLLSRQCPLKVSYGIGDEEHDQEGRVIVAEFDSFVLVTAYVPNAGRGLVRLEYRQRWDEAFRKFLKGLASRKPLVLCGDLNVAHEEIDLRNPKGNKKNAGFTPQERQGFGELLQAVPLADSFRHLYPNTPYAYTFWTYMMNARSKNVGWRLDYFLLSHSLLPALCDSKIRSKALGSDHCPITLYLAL

Question: For `CCCC(C)(COC(N)=O)COC(N)=O`, which Potency [1] is on record?
Answer: inactive

Question: And the Potency [2]?
Answer: inactive

Question: Which outcome [3] does the source give for `CC(=O)N1CCN(c2ccc(OC[C@H]3CO[C@](Cn4ccnc4)(c4ccc(Cl)cc4Cl)O3)cc2)CC1` here?
Answer: inactive

Question: And the Potency [4]?
Answer: 11.2 µM (active)

Question: Which results are given for `Cc1ncsc1CCCl`?
Answer: activity change, negative = inhibition ([5]; at 57.5 µM (top of the series)): 4.7% (inactive); max response [5, 11]: 0.112%; max response [5, 12]: 4.95%

Question: With `O=C(CCCN1CCC2(CC1)C(=O)NCN2c1ccccc1)c1ccc(F)cc1` as the compound, how does the outcome [6] read?
Answer: inactive

Question: And the outcome [3]?
Answer: inactive

Question: What about the outcome [7] of the same compound?
Answer: inactive

Question: What about the activity change, negative = inhibition ([5]; at 25.7 µM (top of the series)) of the same compound?
Answer: -0.907% (inactive)

Question: And the activity change, negative = inhibition ([5]; at 57.5 µM (top of the series))?
Answer: 7.99% (inactive)

Question: And the max response [5, 11]?
Answer: -5.72% and 5.19%

Question: What about the max response [5, 12] of the same compound?
Answer: -10.3% and 17.9%

Question: What about the Potency [8] of the same compound?
Answer: inactive

Question: And the outcome [9]?
Answer: inactive

Question: What does the source list for `CC(C)c1cccc(C(C)C)c1O`?
Answer: Potency [1]: inactive; Potency [2]: inactive; outcome [6]: inactive; outcome [3]: inactive; outcome [7]: inactive; activity change, negative = inhibition ([5]; at 25.7 µM (top of the series)): -0.519% (inactive); max response [5, 11]: -4.81%; max response [5, 12]: -3.68%; Potency [8]: inactive; outcome [10]: inactive; outcome [9]: inactive; Potency [4]: inactive

Question: Which activity change, negative = inhibition ([5]; at 25.7 µM (top of the series)) does the source give for `Cc1ccc(C(=O)c2ccc(CC(=O)O)n2C)cc1` here?
Answer: -1.39% (inactive)

Question: And the max response [5, 11]?
Answer: -5.63%

Question: And the max response [5, 12]?
Answer: -8.93%

Question: Which results are given for `COc1cc(-c2ccc(=O)[nH]n2)ccc1OC(F)F`?
Answer: outcome [3]: inactive; activity change, negative = inhibition ([5]; at 25.7 µM (top of the series)): -2.55% (inactive); max response [5, 11]: -17.6%; max response [5, 12]: -17.5%

Question: Which activity change, negative = inhibition ([5]; at 57.5 µM (top of the series)) does the source give for `O=C1c2ccccc2C(=O)c2ccccc21` here?
Answer: 11.7% (inactive)

Question: And the max response [5, 11]?
Answer: 14.4%

Question: What about the max response [5, 12] of the same compound?
Answer: 29.4%

Question: Which activity change, negative = inhibition ([5]; at 25.7 µM (top of the series)) does the source give for `COc1ccc2c(c1)C13CCCC[C@@H]1C(C2)N(C)CC3` (some centres undefined) here?
Answer: -0.828% (inactive)

Question: What about the max response [5, 11] of the same compound?
Answer: -8.06%

Question: What about the max response [5, 12] of the same compound?
Answer: -9.19%

Question: Which Potency [1] does the source give for `O=P1(N(CCCl)CCCl)NCCCO1` (centres undefined) here?
Answer: inactive

Question: And the Potency [2]?
Answer: inactive

Question: What about the outcome [6] of the same compound?
Answer: inactive

Question: And the outcome [3]?
Answer: inactive

Question: And the activity change, negative = inhibition ([5]; at 57.5 µM (top of the series))?
Answer: 0.148% (inactive)

Question: And the max response [5, 11]?
Answer: -27.9%

Question: What about the max response [5, 12] of the same compound?
Answer: -28.7%

Question: And the Potency [8]?
Answer: inactive

Question: What about the outcome [10] of the same compound?
Answer: inactive

Question: And the outcome [9]?
Answer: inactive

Question: And the Potency [4]?
Answer: inactive

Question: What does the source list for `C[C@]1(O)CC[C@H]2[C@@H]3CCC4=CC(=O)CC[C@]4(C)[C@@]3(F)[C@@H](O)C[C@@]21C`?
Answer: Potency [1]: inactive; Potency [2]: inactive

Question: What does the source list for `C[C@]12CCC(=O)C=C1CC[C@@H]1[C@@H]2CC[C@]2(C)C(=O)CC[C@@H]12`?
Answer: Potency [1]: inactive; Potency [2]: inactive; outcome [6]: inactive; outcome [3]: inactive; outcome [7]: inactive; activity change, negative = inhibition ([5]; at 57.5 µM (top of the series)): 0.917% (inactive); max response [5, 11]: 67.2%; max response [5, 12]: 68.1%; Potency [8]: inactive; outcome [10]: inactive; outcome [9]: inactive

Question: Which outcome [6] does the source give for `CCCCC/C=C\C/C=C\C/C=C\C/C=C\CCCC(=O)NCC(=O)O` here?
Answer: inactive

Question: And the outcome [3]?
Answer: inactive

Question: And the outcome [7]?
Answer: inactive

Question: What about the activity change, negative = inhibition ([5]; at 57.5 µM (top of the series)) of the same compound?
Answer: -0.69% (inactive)

Question: What about the max response [5, 11] of the same compound?
Answer: 64.5%

Question: What about the max response [5, 12] of the same compound?
Answer: 63.6%

Question: And the Potency [8]?
Answer: 28.2 µM (active)

Question: What about the outcome [10] of the same compound?
Answer: inactive

Question: And the Potency [4]?
Answer: 14.1 µM (active)
